Rows were chosen to be rich in hits. Some 1.6% of all compounds tested hit in one or more screens of this group.
PG9 Ab binder: binders of HIV-1 gp120 antibody PG9, primary screen, biochemical, TR-FRET. HIV-1 gp120 / PG9 antibody interaction. TR-FRET gp120-PG9 antibody binding. actives 0.43% (n = 360,000). inhibition, % at 6.7 µM; in the data active = inhibition above about 8.5%
NPR1 activator: GC-A stimulated cGMP production enhancers – HEK293 GC-A cells, cGMP TR-FRET, EC30 ANP, primary screen | Atrial natriuretic peptide receptor 1 (Homo sapiens), P16066 | 0% at EC30 ANP, 100% saturating ANP | activation, % at 10 µM | actives 0.14% (n = 370,000); in the data active = activation above about 40%
GC-B act: human GC-B receptor activators, primary screen, HEK293 GC-B cells, cGMP TR-FRET, EC30 CNP; 0% at EC30 CNP, 100% saturating CNP; activation, % at 10 µM; actives 0.11% (n = 370,000);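 active = activation at 10 µM reaching about 35% in either raw or pattern-adjusted values, limit read from the data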
Rev-erbA mod: modulators of Rev-erb alpha DNA binding, primary screen, biochemical, FITC-DNA, fluorescence polarization, uHTS; Nuclear receptor subfamily 1 group D member 1 (Homo sapiens), P20393; Rev-erbα–FITC-DNA binding, 90 min; activity, % at 10 µM; actives 0.79% (n = 370,000); AID 1259318, 2017;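 active = activity above about 14%, limit read from the data; passing the limit was not always enough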;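 note: 0% = DMSO wells with 35 nM protein and 100% = DMSO wells with 750 nM protein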
V-ATPase pH: regulators of yeast V-ATPase proton pumping, primary screen, pHLuorin cytosolic pH fluorescence; response, % at 10 µM; actives 0.37% (n = 350,000); AID 504577, 2011; S. cerevisiae; in the data active = response mostly above about 7.3%, no sharp cut-off; inactive = mostly below about 5.4%; note: actives read high
Rev-erbA confirm: modulators of Rev-erb alpha DNA binding, confirmation, biochemical, FITC-DNA, fluorescence polarization, single point; 90 min; AID 1259319, 2017; actives 61% (n = 3,000); shares compounds with Rev-erbA mod; activation, % at 25 µM;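 active = activation at or above a set limit, or at least 3 SD above the negative control mean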;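 note: 0% = 35 nM protein with DMSO and 100% = 750 nM protein high control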
RORg counter: modulation of RORgamma DNA binding, dose response, counter-screen for Rev-erb alpha modulator project, biochemical, fluorescence polarization, FITC-DNA | shares compounds with Rev-erbA mod | purified RORgamma protein-FITC-DNA binding | IC50, µM | actives 8% (n = 910) | AID 1259320, 2017;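 active = Compounds whose fitted half-maximal concentration for disrupting protein-DNA binding is below 10 micromolar; the record names Rev-erb in its text, so the target is in doubt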
Numbers without * were called inactive.

`Fc1cccc2sc(Nc3nc4cc5c(cc4s3)OCO5)nc12` gave PG9 Ab binder 0, NPR1 activator -1, GC-B act -7, Rev-erbA mod 19 and V-ATPase pH 0.
`Cc1ccccc1Cn1cc(NC(=O)CSc2nc3c(c(C(F)(F)F)n2)CCc2ccccc2-3)cn1` gave PG9 Ab binder 2, NPR1 activator -4, GC-B act 4, Rev-erbA mod 19*, V-ATPase pH -3 and Rev-erbA confirm 9.
O=S(=O)([N-]c1nc2ccccc2nc1-n1cc[n+](Cc2ccccc2)c1)c1ccc(Br)cc1 was read as PG9 Ab binder -1, NPR1 activator 7, GC-B act 1, Rev-erbA mod 67*, V-ATPase pH 4, Rev-erbA confirm 46* and RORg counter 5*.
Clc1cccc(CNC2CCC23CCCCC3)c1 (stereo unspecified) was read as NPR1 activator -6, GC-B act -3 and Rev-erbA mod 3.
Screening COc1cc(-n2c(C)nc3cc(C(=O)N4CC(C)CC(C)C4)ccc32)cc(OC)c1OC (stereo unspecified) returned NPR1 activator 8, GC-B act 8 and Rev-erbA mod -1.
`C=CCOc1cccc(C2/C(=C(/O)c3ccc(C)cc3)C(=O)C(=O)N2CCN2CCOCC2)c1` (stereo unspecified) gave PG9 Ab binder -2, NPR1 activator -3, GC-B act 6, Rev-erbA mod 2 and V-ATPase pH 2.
`Cc1cc(C)c2nc(SCC(=O)NCC3CCCO3)c(C#N)cc2c1` (stereo unspecified) gave PG9 Ab binder -1, NPR1 activator -1, GC-B act 0, Rev-erbA mod 60*, V-ATPase pH 0, Rev-erbA confirm 42* and RORg counter >40.
`COC(=O)[C@]12C[C@H](CC(=O)N3CCOCC3)C(=O)N(CCc3ccc(OC)c(OC)c3)C1=C[C@H](COCc1ccccc1)O[C@@H]2C` gave NPR1 activator 6, GC-B act -3 and Rev-erbA mod 1.
For Cc1cc(C(F)(F)F)c(C#N)c(SCC(=O)NC(C)(C)C)n1 the results were PG9 Ab binder 0, NPR1 activator 5, GC-B act 0, Rev-erbA mod 11 and V-ATPase pH -5.
For COc1ccc(-c2cc(-c3cccs3)c(C#N)c(SCC(=O)NCc3ccccc3)n2)cc1 the results were PG9 Ab binder 1, NPR1 activator 1, GC-B act -3, Rev-erbA mod 52*, V-ATPase pH 0 and Rev-erbA confirm 26*.
Screening Cc1[nH]nc2nc(SCC(=O)NCCC3=CCCCC3)n(-c3ccc(Br)cc3)c(=N)c12 returned PG9 Ab binder 1, NPR1 activator -38, GC-B act -19, Rev-erbA mod 29*, V-ATPase pH -2, Rev-erbA confirm 30* and RORg counter >40.
Screening COc1ccc(-c2ccc(C#N)c(SCC(=O)Nc3sc4c(c3C#N)CCC4)n2)cc1OC returned PG9 Ab binder 0, NPR1 activator -4, GC-B act 2, Rev-erbA mod 40*, V-ATPase pH -1 and Rev-erbA confirm 24*.
`COc1ccc(-c2ccc(-c3noc(-c4ccccc4C)n3)c(OC)n2)cc1` gave PG9 Ab binder 2, NPR1 activator 2, GC-B act -17, Rev-erbA mod 40*, V-ATPase pH 2 and Rev-erbA confirm 11.
`COc1ccc(S[C@]2(C(=O)N3CCCC3)CC(=O)N(C(=O)/C=C/c3ccccc3)[C@@H]2c2ccc(OC)cc2)cc1` gave NPR1 activator -2, GC-B act 13 and Rev-erbA mod 5.
`COc1cc(OC)cc(-c2c(C#Cc3ccsc3)c3cc(-c4ccc5c(c4)OCO5)ccc3n2C)c1` gave PG9 Ab binder -6, NPR1 activator -2, GC-B act 0, Rev-erbA mod 26*, V-ATPase pH 1 and Rev-erbA confirm 26*.
